These results are taken from PubChem BioAssay AID848 (Columbia University Molecular Screening Center, 2007).

SMILES strings stand for the structures. About 160 (0.17%) of roughly 93,000 compounds were called active. This is one part of a sample in which actives are shown more often than they occur.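 The calls were made as follows: active = cell count reduction exceeding the screen mean by over 5 SD, scaled to untreated wells per plate (cut at about 78% in these data); inactive = the rest.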

This test is described as follows: cytotoxicity in TNFa-stimulated HUVEC, primary screen, cytotoxicity control for VCAM1 expression modulator project, imaging, Hoechst nuclei count (AID 848).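 Also: cells counted after 24 h of TNF alpha exposure following the 1 h pretreatment.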 As to conditions: HUVEC TNFalpha-stimulated, at 2 µM, active compounds read high.
As to `O=C(Nc1ccccc1Cl)O/N=C(/c1ccccc1)c1ccccn1`, the cell count reduction was 9.5% (inactive).
Turning to `O=C1CCN(C(=O)Nc2ccccc2)N1`, the cell count reduction was -11.8% (inactive).
To `Cc1nnc(NC(=O)CSc2nc(C3CCCCC3)nc3ccccc23)s1` belongs -7.9% (inactive).
On to `COc1ccc(CC(=O)Nc2ccc(-c3nnc(-c4ccc(C)cc4)o3)cc2)cc1`, for which the cell count reduction is -17.7% (inactive).
For the molecule `CCn1c2ccccc2c2cc(NC(=S)N3CCOCC3)ccc21`, the cell count reduction was -4% (inactive).
As for `CC(C)(C)c1ccc(OC2=CS(=O)(=O)c3ccccc32)cc1`, the cell count reduction was -12% (inactive).
`COc1cc(/C=N/O)cc(Br)c1OS(=O)(=O)c1ccc(C)cc1`: the cell count reduction was -20% (inactive).
Take `O=C(N/N=C\c1ccc(-c2ccc(Cl)c(Cl)c2)o1)C(=O)N1CCCC1`: the cell count reduction was -10.6% (inactive).
`CCOC(=O)C1=C(C)Nc2sc(C(=O)c3ccc(Br)cc3)c(N)c2C1c1ccc(C(=O)OC)cc1` (centres undefined): the cell count reduction is -15.9% (inactive).
To `O=C(CCCN1C(=O)c2ccccc2C1=O)Oc1ccc(Cl)cc1` belongs -17.1% (inactive).
To `COc1cccc2cc(C(=O)N3CCN(C(=O)c4ccccc4)CC3)c(=O)oc12` belongs -19.2% (inactive); to `CSCc1cc(N(C)C)nc(SCc2ccc(Cl)cc2Cl)n1`, -3% (inactive).
For the molecule `O=C(Nc1ccccc1)O/N=C1\CCCCC1c1ccc([N+](=O)[O-])cc1[N+](=O)[O-]` (centres undefined), the cell count reduction is -15.6% (inactive).
Regarding `CCOc1cccc(SCc2noc(C(=O)NC(C)C)c2C(=O)O)c1`, the cell count reduction was -41.1% (inactive).
For the molecule `CCC(=O)Nc1ccc(C(=O)Nc2cccc(OC)c2)cc1`, the cell count reduction is -29.2% (inactive).
To `CC(C)(C)NS(=O)(=O)c1ccc(NC(=O)NC2CCCCC2)cc1` belongs 2.5% (inactive).
On to `Cc1cc(=O)oc2cc(OC(C)C(=O)Nc3ccc(N4CCOCC4)cc3)ccc12` (centres undefined), for which the cell count reduction was -7.6% (inactive).
Turning to `Cc1ccc(N2CCN(C3=NC(=O)/C(=C\c4cccs4)S3)CC2)cc1`, the cell count reduction is -5.4% (inactive).
`Cc1nn(Cc2ccccc2Cl)c(C)c1NC(=O)Cn1nc([N+](=O)[O-])c(Cl)c1C`: the cell count reduction is 10.2% (inactive).
`COc1cc(OC)cc(C(=O)NC(=S)N2CCN(c3ccc(C(F)(F)F)cc3[N+](=O)[O-])CC2)c1`: the cell count reduction was -5.1% (inactive).
As to `Fc1ccccc1COc1ccccc1CNCc1ccncc1`, the cell count reduction is 2.6% (inactive).
In the case of `Cc1cc2[nH]ncc2cc1NC(=S)NC(=O)c1ccccc1`, the cell count reduction is -6% (inactive).
In the case of `Cc1cc(C)n2nc(C(=O)NC(C)(C)C)nc2n1`, the cell count reduction is 14.4% (inactive).
For `O=C(CSc1nnc(-c2c[nH]c3ccccc23)o1)c1ccccc1`, the cell count reduction is -13.6% (inactive).
On to `COC(=O)CNC(=O)c1ccccc1[N+](=O)[O-]`, for which the cell count reduction is -19.5% (inactive).
As for `O=C1c2ccccc2C(=O)N1CC1c2ccccc2CCN1S(=O)(=O)c1ccccc1` (centres undefined), the cell count reduction was -14.8% (inactive).
`COc1cccc(NC(=O)Cc2ccc(C)cc2)c1`: the cell count reduction was -6.5% (inactive).
For the molecule `O=C(Cc1ccc(S(=O)(=O)N2CCOCC2)s1)NCCC(c1ccccc1)c1ccccc1`, the cell count reduction is -20.2% (inactive).
Turning to `O=S(=O)(N/N=C\c1cccn1-c1ccccc1)c1ccc2ccccc2c1`, the cell count reduction was -15.3% (inactive).
For `COc1ccc(CN2CCn3ncc(C(=O)Nc4ccc(Cl)cc4Cl)c3C2=O)cc1`, the cell count reduction is -5.8% (inactive).
As to `CCSc1nnc(-c2cc3c(s2)-c2ccccc2CC3)o1`, the cell count reduction was -4.1% (inactive).
In the case of `O=C(CSc1ccc(/C=N/NC(=O)c2cccc(F)c2)o1)Nc1ccccc1`, the cell count reduction is -19.1% (inactive).
To `Cc1cccc(N(C(=O)c2ccc(CN3CCOCC3)o2)C(C(=O)NC2CCCCC2)c2ccc(F)cc2)c1` (centres undefined) belongs -36.1% (inactive); to `CN1/C(=c2/s/c(=C3/C(=O)N(c4ccccc4)NC3=Nc3ccccc3)n(C)c2=O)C(C)(C)c2ccccc21`, 3.8% (inactive); to `C=CCn1c(SCC(=O)c2c(N)n(C)c(=O)n(C)c2=O)nc2sc(CC)cc2c1=O`, -45.1% (inactive).
To `O=C(CCl)NNc1cccc(Cl)n1` belongs -9% (inactive); to `CCC(=O)NNc1cc(=O)c2c(=O)n(C)c(=O)n(C)c2[nH]1`, 13% (inactive); to `C(=N/N1CCN(c2ccccc2)CC1)/c1cccs1`, -6.5% (inactive).
To `CCC(C(=O)NCc1ccc(OC)cc1)n1nc(C)n2c(cc3occc32)c1=O` (centres undefined) belongs -4.6% (inactive); to `CNC(=S)NNC(=O)c1sccc1OCc1ccccc1`, -14.5% (inactive).
Turning to `Cc1ccc(Oc2ccc3c(c2)C(=O)N(c2cccc4cccnc24)C3=O)cc1`, the cell count reduction was 16.6% (inactive).
Regarding `O=C(Nc1cc(C(F)(F)F)ccc1Cl)c1cc2nc3c(c(C(F)(F)F)n2n1)CCCC3`, the cell count reduction was -32.1% (inactive).
As for `CC(=O)N/C(=C/c1ccc(Cl)cc1)C(=O)NCCc1c[nH]c2ccccc12`, the cell count reduction was -23.5% (inactive).
To `O=C(NC1CC1)c1ccc2c(c1)NC(=O)c1ccccc1S2` belongs -13.8% (inactive).
Consider `COc1ccc(CCNC(=S)NC(=O)/C=C/c2ccc(C)cc2)cc1OC`, for which the cell count reduction is -29.7% (inactive).
With `COc1ccc(NC(=O)/C(Cl)=C(/Cl)S(=O)Cc2ccc(C)cc2)cn1` (centres undefined), the cell count reduction is 81.9% (active).
`C/C(=N\NS(=O)(=O)c1cccc([N+](=O)[O-])c1)c1cc2ccccc2o1`: the cell count reduction was -56% (inactive).
On to `Cc1ccc(-n2nc(N)c3c(=O)oc(N(C)C)nc32)cc1`, for which the cell count reduction was 5% (inactive).
Consider `c1ccc(CSc2ncnc3c2sc2nc(N4CCOCC4)c4c(c23)CCCC4)cc1`, for which the cell count reduction was -21.4% (inactive).
`Cc1ccc(NC(=S)NC(=O)c2ccc(-c3ccccc3)cc2)c(C)c1`: the cell count reduction was -14.1% (inactive).
For `CCOC(=O)c1nc(C)n(-c2ccc(Cl)cc2Cl)n1`, the cell count reduction is -3.8% (inactive).
`O=C(c1ccccc1)C(Cn1cncn1)C(Sc1ccccc1)c1ccccc1` (centres undefined): the cell count reduction was -17.7% (inactive).
Turning to `COc1ccc(/C=N/Nc2nc3ccccc3c(=O)[nH]2)cc1`, the cell count reduction is 18.9% (inactive).
As for `Cc1cc([N+](=O)[O-])c(N2CCC[C@@H]2C(=O)O)c([N+](=O)[O-])c1`, the cell count reduction is -11.9% (inactive).
As for `CCCCNC(=O)CSc1nc2ccc(NC(=O)CSc3nnc(COc4ccccc4C)n3C)cc2s1`, the cell count reduction is -20.8% (inactive).
To `COc1ccccc1-c1n[nH]c2c1[C@H](C)CC[C@H]2C(C)C` belongs -1.8% (inactive); to `Cc1ccc(/C=N/NC(=O)c2sccc2OCc2ccc(F)cc2)cc1`, -8.8% (inactive).
To `COc1ccc(-c2c(C(C)=O)c(C)nc3sc4c(=O)n(-c5ccc(C)cc5)nnc4c23)cc1` belongs -14.8% (inactive); to `Cc1c(NC(=O)/C=C/C(=O)O)cccc1[N+](=O)[O-]`, -2.4% (inactive).
